Experimental data published in PubChem BioAssay (EPA / NIEHS).
Records with an inconclusive call do not appear. Activity calls are given as the source filed them. How the source made its calls, unless noted: active means hit-call score of the fitted dose curve at least 0.9, where 1 is the maximum; inactive means score below 0.9.

Assays:
[1] = CCTE_Shafer_MEA_acute_spike_number: CCTE's Neural Acute Assay for Total Number of Spikes, Shafer Lab (AID 2284008);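 on AC50: curve fitted for decrease in spike count so AC50 reflects inhibitors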
In short: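 Primary rat cortical neurons on 16-electrode MEA wells; on DIV 13 or 15, 40-min baseline then 40-min recording with compound (0.03-40 uM) at 37 C. Spikes detected at 8x rms noise; percent change versus baseline, DMSO as negative control.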

[2] = CCTE_Shafer_MEA_acute_firing_rate_mean: CCTE's Neural Acute Assay for Mean Firing Rate, Shafer Lab (AID 2284009);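 further: analyzed for loss of signal so actives lower firing rate relative to DMSO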
In short: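 Spontaneous spiking of primary rat cortical networks, DIV 13/15, 37 C. Compound 0.03-40 uM, n ≥3 wells; 40 min baseline vs 40 min treated. Endpoint fitted in loss-of-signal direction against DMSO.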

[3] = CCTE_Harrill_HTTr_Viability_MCF7: CCTE's 6-hour Cell Viability Assessment for the High-Throughput Transcriptomics (HTTr) Platform, in MCF-7 cells cultured in DMEM + 10% fetal bovine serum, Harrill Lab (AID 2284010)
In short: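 Propidium iodide exclusion, imaged by high-content analysis, gauged viability after a six-hour exposure across eight concentrations. Cells were MCF-7 grown in DMEM with 10% fetal bovine serum; fits run in both directions against DMSO.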

[4] = CCTE_Harrill_HTTr_Apoptosis_MCF7: CCTE's 6-hour Apoptosis Assessment for the High-Throughput Transcriptomics (HTTr) Platform, in MCF-7 cells cultured in DMEM + 10% fetal bovine serum, Harrill Lab (AID 2284011)
In short: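 MCF-7 cells in DMEM + 10% fetal bovine serum were exposed to chemicals for 6 hours over an eight-point dilution series. Caspase-3/7 activation was imaged by high content imaging with CellEvent Caspase 3/7 Green; bidirectional fitting used DMSO as baseline.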

[5] = CCTE_Harrill_HTTr_CellCount_MCF7: CCTE's Cell Proliferation Assessment for the High-Throughput Transcriptomics (HTTr) Platform, Harrill Lab (AID 2284012; active means hit-call score of the fitted dose curve at least 0.9, where 1 is the maximum;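 further: cells exposed to compound for six hours; intended direction is loss of nuclei count meaning fewer cells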)
In short: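 Cell count from high-content imaging of Hoechst-labeled nuclei serves as viability/growth readout. Chemicals were applied to MCF-7 cells in eight concentrations for six hours, with fitting in both directions relative to DMSO.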

[6] = CCTE_Shafer_MEA_acute_burst_number: CCTE's Neural Acute Assay for Single-Electrode Bursts, Shafer Lab (AID 2284013)
In short: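 Burst totals were derived with adaptive spike detection (8x rms threshold) on filtered signals from rat cortical cultures; change relative to pre-treatment baseline after 40-min compound exposure (0.03-40 uM) was fitted in the negative direction against DMSO.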

[7] = target: Nucleoli Translocation, AR (gene 367) (UniProt P10275); assay: UPITT_HCI_U2OS_AR_TIF2_Nucleoli_Antagonist: University of Pittsburgh U2OS Androgen Receptor-Transcriptional Intermediary Factor 2 (AR-TIF2) Antagonism High Content Imaging Assay for Nucleoli Translocation (AID 2283997; active means hit-call score of the fitted dose curve at least 0.9, where 1 is the maximum)
Chain of Nucleoli Translocation, AR (gene 367) (P10275 whole entry, looked up, the tested form may be a part): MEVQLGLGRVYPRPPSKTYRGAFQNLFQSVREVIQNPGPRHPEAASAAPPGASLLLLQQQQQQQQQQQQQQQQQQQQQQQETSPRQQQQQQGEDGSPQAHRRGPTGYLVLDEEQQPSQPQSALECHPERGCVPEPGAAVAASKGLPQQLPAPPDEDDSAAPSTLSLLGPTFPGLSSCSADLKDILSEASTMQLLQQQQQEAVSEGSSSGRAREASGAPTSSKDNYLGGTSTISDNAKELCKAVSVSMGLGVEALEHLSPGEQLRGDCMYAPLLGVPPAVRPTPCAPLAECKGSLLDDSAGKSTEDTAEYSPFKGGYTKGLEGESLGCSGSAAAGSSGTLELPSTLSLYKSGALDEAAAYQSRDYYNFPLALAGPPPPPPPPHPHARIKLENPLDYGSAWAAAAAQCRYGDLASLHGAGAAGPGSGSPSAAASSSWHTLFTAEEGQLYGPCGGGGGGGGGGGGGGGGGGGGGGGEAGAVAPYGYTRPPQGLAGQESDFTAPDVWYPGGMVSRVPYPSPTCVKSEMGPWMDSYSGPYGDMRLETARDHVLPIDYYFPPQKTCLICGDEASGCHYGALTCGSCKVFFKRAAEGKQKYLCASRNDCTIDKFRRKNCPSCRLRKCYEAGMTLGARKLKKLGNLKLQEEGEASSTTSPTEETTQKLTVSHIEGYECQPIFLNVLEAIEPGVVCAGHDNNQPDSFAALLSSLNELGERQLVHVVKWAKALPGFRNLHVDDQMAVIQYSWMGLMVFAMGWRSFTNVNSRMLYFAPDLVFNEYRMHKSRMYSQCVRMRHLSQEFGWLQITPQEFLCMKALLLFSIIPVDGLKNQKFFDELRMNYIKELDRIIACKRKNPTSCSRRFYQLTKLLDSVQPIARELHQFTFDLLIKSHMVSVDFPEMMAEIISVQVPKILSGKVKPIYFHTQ
In short: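 An antagonist-mode imaging screen: engineered U2OS (AR-RFP, TIF2-GFP) exposed to 20 uM compound, 0.2% DMSO. Activity reflects nucleolar red fluorescence change relative to DHT baseline.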

[8] = target: Ratio of Nucleoli Translocation and Cytoplasm, AR (gene 367) (UniProt P10275); assay: UPITT_HCI_U2OS_AR_TIF2_Nucleoli_Cytoplasm_Ratio_Agonist: University of Pittsburgh U2OS Androgen Receptor-Transcriptional Intermediary Factor 2 (AR-TIF2) Agonism High Content Imaging Assay for Ratio of Nucleoli Translocation and Cytoplasm (AID 2284000; active means hit-call score of the fitted dose curve at least 0.9, where 1 is the maximum;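 further: hits raise the red nucleolar to cytoplasm ratio above vehicle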)
Chain of Ratio of Nucleoli Translocation and Cytoplasm, AR (gene 367) (P10275 whole entry, looked up): as the sequence (P10275 whole entry, looked up, the tested form may be a part) above
In short: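 Primary screen at 20 uM final (0.2% DMSO), then triplicate confirmation and dose-response from 0.195 to 50 uM final (0.5% DMSO). Cells: U2OS with AR-RFP and TIF2-GFP. Endpoint is the nucleoli/cytoplasm red-fluorescence ratio, gain-of-signal vs DMSO.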

[9] = target: Nucleoli Translocation, AR (gene 367) (UniProt P10275); assay: UPITT_HCI_U2OS_AR_TIF2_Nucleoli_Agonist: University of Pittsburgh U2OS Androgen Receptor-Transcriptional Intermediary Factor 2 (AR-TIF2) Agonism High Content Imaging Assay for Nucleoli Translocation (AID 2283998; active means hit-call score of the fitted dose curve at least 0.9, where 1 is the maximum)
In short: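 Cells express human AR fused to red fluorescent protein and TIF2 fused to GFP. Red fluorescence in the nucleolar region was quantified by high-content imaging and fitted as gain-of-signal against a DMSO baseline. Compounds were tested at 0.195 to 50 uM final (0.5% DMSO).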

[10] = target: Ratio of Nucleoli Translocation and Cytoplasm, AR (gene 367) (UniProt P10275); assay: UPITT_HCI_U2OS_AR_TIF2_Nucleoli_Cytoplasm_Ratio_Antagonist: University of Pittsburgh U2OS Androgen Receptor-Transcriptional Intermediary Factor 2 (AR-TIF2) Antagonism High Content Imaging Assay for Ratio of Nucleoli Translocation and Cytoplasm (AID 2283999; active means hit-call score of the fitted dose curve at least 0.9, where 1 is the maximum;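 further: antagonists lower the DHT-driven ratio of nucleolar to cytoplasmic red signal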)
In short: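 High-content imaging of red fluorescence ratio, nucleoli versus cytoplasm, in U2OS expressing AR-RFP and TIF2-GFP, fitted relative to DHT. Compounds tested once at 20 uM final, then 0.195 to 50 uM final in serial dilution.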

[11] = CCTE_Simmons_MITO_basal_resp_rate: CCTE's HepG2 Seahorse XF Respirometric Screening Assay at Basal Respiratory State, Simmons Lab (AID 2284001); conditions: actives raise or lower the signal
In short: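 Readout is oxygen consumption rate after test compound injection, measured by Seahorse XF in HepG2 cells. Seven concentrations from 125 nM up to 100 uM final are tested, and activity in either direction is fitted against DMSO.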

[12] = CCTE_Simmons_MITO_max_resp_rate: CCTE's HepG2 Seahorse XF Respirometric Screening Assay at Maximal Respiratory State [uncoupled], Simmons Lab (AID 2284002); conditions: actives raise or lower the signal
In short: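 HepG2 oxygen consumption was read on a Seahorse XF96 after FCCP uncoupler injection, following test compound injection; 7 concentrations, 125 nM–100 uM final, three biological replicates. Bidirectional fitting against DMSO vehicle baseline.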

[13] = CCTE_Simmons_MITO_inhib_resp_rate: CCTE's HepG2 Seahorse XF Respirometric Screening Assay at Inhibited Respiratory State [full ETC block], Simmons Lab (AID 2284006); conditions: actives raise or lower the signal
In short: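 This endpoint is the respiration rate remaining after rotenone/antimycin A block, in HepG2 cells on a Seahorse XF96. Chemicals spanned 125 nM–100 uM final, in three biological replicates. OCR was read every 6 minutes for 72 minutes and compared with DMSO vehicle.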

[14] = CCTE_Simmons_MITO_viability: CellTiter-Glo Viability Assessment for CCTE's HepG2 Seahorse XF Respirometric Screening Assay [post-hoc], Simmons Lab (AID 2284007; active means hit-call score of the fitted dose curve at least 0.9, where 1 is the maximum)
In short: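 Luciferase-coupled ATP read-out after the Seahorse run: HepG2 cells treated 90 minutes with test chemical, 7-point series of 125 nM–100 uM final, in triplicate biological runs. Vehicle DMSO; dichlone as positive control over 8 concentrations.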

[15] = CCTE_Harrill_HTTr_Apoptosis_DMEM_6hr: (Pilot) CCTE's 6-hour Apoptosis Assessment for the High-Throughput Transcriptomics (HTTr) Platform, in MCF-7 cells cultured in DMEM + 10% fetal bovine serum, Harrill Lab (AID 2283981)
In short: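 MCF-7 cells grown in DMEM + 10% FBS were exposed for 6 hours to an eight-point dilution series. CellEvent Caspase 3/7 Green signal was imaged; activity fitted bidirectionally against DMSO.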

[16] = CCTE_Harrill_HTTr_Apoptosis_DMEM_12hr: (Pilot) CCTE's 12-hour Apoptosis Assessment for the High-Throughput Transcriptomics (HTTr) Platform, in MCF-7 cells cultured in DMEM + 10% fetal bovine serum, Harrill Lab (AID 2283982)
In short: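 Caspase-3/7 activity was measured by high-content imaging (CellEvent Caspase 3/7 Green) after a 12-hour exposure of MCF-7 cells grown in DMEM with 10% FBS. Eight-point concentration series, fitted bidirectionally against vehicle.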

[17] = CCTE_Harrill_HTTr_Apoptosis_DMEM_24hr: (Pilot) CCTE's 24-hour Apoptosis Assessment for the High-Throughput Transcriptomics (HTTr) Platform, in MCF-7 cells cultured in DMEM + 10% fetal bovine serum, Harrill Lab (AID 2283983)
In short: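 Caspase-3/7 activity read by high-content imaging (CellEvent Green reagent) 24 h after dosing. MCF-7 cells grown in DMEM with 10% FBS received an eight-point concentration series; fits were bidirectional versus DMSO.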

[18] = CCTE_Harrill_HTTr_Apoptosis_PRF_DMEM_6hr: (Pilot) CCTE's 6-hour Apoptosis Assessment for the High-Throughput Transcriptomics (HTTr) Platform, in MCF-7 cells cultured phenol red-free DMEM + 10% charcoal-stripped fetal bovine serum, Harrill Lab (AID 2283984)
In short: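 Caspase-3/7 activity (CellEvent Green) read by high-content imaging 6 h after dosing, eight concentrations. Cells: MCF-7, phenol red-free DMEM with 10% charcoal-stripped serum. Curves fit both directions against DMSO.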

[19] = CCTE_Harrill_HTTr_Apoptosis_PRF_DMEM_24hr: (Pilot) CCTE's 24-hour Apoptosis Assessment for the High-Throughput Transcriptomics (HTTr) Platform, in MCF-7 cells cultured in phenol red-free DMEM + 10% charcoal-stripped fetal bovine serum, Harrill Lab (AID 2283986)
In short: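 Eight concentrations tested for 24 h on MCF-7 grown in charcoal-stripped serum, phenol red-free DMEM. High content imaging of CellEvent Caspase 3/7 Green signal gives apoptosis read-out, fitted both ways relative to DMSO.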

Measured: AC50

OC(CCl)CCl
inactive: [1] | [2] | [3] | [4] | [5] | [6]

O=C(O)[C@H](O)[C@@H](O)C(=O)O
inactive: [3] | [4]

c1ccc(C(O[C@@H]2CCCN(CCc3ccc4c(c3)OCO4)C2)c2ccccc2)cc1
inactive: [1] | [2] | [3] | [4] | [5] | [6]

Cc1nc(-c2ccccn2)ncc1C(=O)Nn1cc(C)c2cc(F)ccc21
inactive: [7] | [8] | [3] | [4] | [5]

CCN(CC)C(=S)SSC(=S)N(CC)CC
active: [7] 19.8 µM | [9] 50 µM | [10] 11.7 µM | [8] 64.4 µM
inactive: [11] | [12] | [13] | [14] | [3] | [4] | [5]

COc1cc(C(C)C)c2c(c1)S(=O)(=O)N(COc1cc(=O)n3cccc(OCCN4CCCCC4)c3n1)C2=O
inactive: [9] | [10] | [8] | [1] | [2] | [3] | [4] | [6]
active: [7] 5.14 µM

O=S(=O)(O)c1ccc(N=Nc2c(O)ccc3cc(S(=O)(=O)O)ccc23)cc1
inactive: [1] | [2] | [3] | [4] | [5] | [6]

CCCc1ccccc1
inactive: [1] | [2] | [6]

Cc1nccn1-c1ccc(Sc2cccc(C3(C(N)=O)CCOCC3)c2)cc1
active: [11] 9.2 µM | [12] 5.55 µM | [13] 13.2 µM
inactive: [14] | [3] | [4]

CCCCCCOC(=O)CC(CC(=O)OCCCCCC)(OC(=O)CCC)C(=O)OCCCCCC
inactive: [7] | [9] | [8] | [3] | [4] | [5]

CC(C)C(=O)Nc1ccc([N+](=O)[O-])c(C(F)(F)F)c1
active: [1] 5.06 µM | [2] 5.21 µM
inactive: [15] | [16] | [17] | [18] | [19] | [3] | [4] | [5] | [6]

NC(=O)NN=Cc1ccc([N+](=O)[O-])o1
inactive: [12] | [14] | [3] | [4]
active: [11] 50 µM | [13] 50 µM
